# Data: PMC11006913
# Target: NKX3-2 (Homo sapiens, UniProt P78367 192-278, P234S)
# Assay: PBM; 200 nM protein, PBS
# Settings: dsDNA, one strand shown
# Chain of NKX3-2 (Homo sapiens, UniProt P78367 192-278, P234S) (P78367 192-278 P234S): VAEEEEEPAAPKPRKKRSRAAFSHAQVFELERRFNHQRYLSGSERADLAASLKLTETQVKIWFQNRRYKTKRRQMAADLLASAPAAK
row,Sequence,binding signal
1,AGAGGGCA,"11.8 upbm affinity estimate (log intensity, higher = more binding, comparable within an allelic series)"
2,GCCGGCGC,"10.3 upbm affinity estimate (log intensity, higher = more binding, comparable within an allelic series)"
3,CCGCTCAG,"10.6 upbm affinity estimate (log intensity, higher = more binding, comparable within an allelic series)"
4,ACTTACTG,"11.6 upbm affinity estimate (log intensity, higher = more binding, comparable within an allelic series)"
5,ACGGCGGG,"10.4 upbm affinity estimate (log intensity, higher = more binding, comparable within an allelic series)"
6,CAAAGTGG,"12.8 upbm affinity estimate (log intensity, higher = more binding, comparable within an allelic series)"
7,GGACCCGA,"10.6 upbm affinity estimate (log intensity, higher = more binding, comparable within an allelic series)"
8,GAAGTGCC,"12.8 upbm affinity estimate (log intensity, higher = more binding, comparable within an allelic series)"
9,CTGCCGCA,"10.7 upbm affinity estimate (log intensity, higher = more binding, comparable within an allelic series)"
10,ATCCGAGC,"10.6 upbm affinity estimate (log intensity, higher = more binding, comparable within an allelic series)"
11,GTCACTTA,"12.5 upbm affinity estimate (log intensity, higher = more binding, comparable within an allelic series)"
12,GGCGCGCA,"10.6 upbm affinity estimate (log intensity, higher = more binding, comparable within an allelic series)"
13,CCAGGTTA,"10.6 upbm affinity estimate (log intensity, higher = more binding, comparable within an allelic series)"
14,CGTTAACG,"10.4 upbm affinity estimate (log intensity, higher = more binding, comparable within an allelic series)"
15,AAGGAGTG,"11.9 upbm affinity estimate (log intensity, higher = more binding, comparable within an allelic series)"
16,AAGCCGCC,"10.7 upbm affinity estimate (log intensity, higher = more binding, comparable within an allelic series)"
17,CTCTTGCC,"11.4 upbm affinity estimate (log intensity, higher = more binding, comparable within an allelic series)"
18,CGCGGCCG,"10.2 upbm affinity estimate (log intensity, higher = more binding, comparable within an allelic series)"
19,AAACCGCG,"10.5 upbm affinity estimate (log intensity, higher = more binding, comparable within an allelic series)"
20,CAAGTGCG,"12.2 upbm affinity estimate (log intensity, higher = more binding, comparable within an allelic series)"

row,Sequence,binding signal
1,CGCCAGCC,"10.7 upbm affinity estimate (log intensity, higher = more binding, comparable within an allelic series)"
2,CTAAAGGC,"10.5 upbm affinity estimate (log intensity, higher = more binding, comparable within an allelic series)"
3,ACCAACGC,"10.7 upbm affinity estimate (log intensity, higher = more binding, comparable within an allelic series)"
4,GACGAACC,"10.6 upbm affinity estimate (log intensity, higher = more binding, comparable within an allelic series)"
5,CCGCGGCA,"10.5 upbm affinity estimate (log intensity, higher = more binding, comparable within an allelic series)"
6,CCACTTCG,"12.8 upbm affinity estimate (log intensity, higher = more binding, comparable within an allelic series)"
7,CACTTACG,"12.7 upbm affinity estimate (log intensity, higher = more binding, comparable within an allelic series)"
8,ACGGCAGC,"10.6 upbm affinity estimate (log intensity, higher = more binding, comparable within an allelic series)"
9,AATGCGGT,"10.7 upbm affinity estimate (log intensity, higher = more binding, comparable within an allelic series)"
10,CCTCTTAC,"12.1 upbm affinity estimate (log intensity, higher = more binding, comparable within an allelic series)"
11,GGCTCCCC,"10.6 upbm affinity estimate (log intensity, higher = more binding, comparable within an allelic series)"
12,ACCAGGCT,"10.6 upbm affinity estimate (log intensity, higher = more binding, comparable within an allelic series)"
13,CCGAGTAC,"11.5 upbm affinity estimate (log intensity, higher = more binding, comparable within an allelic series)"
14,CCCACTTC,"12.7 upbm affinity estimate (log intensity, higher = more binding, comparable within an allelic series)"
15,GCCACTCA,"12.6 upbm affinity estimate (log intensity, higher = more binding, comparable within an allelic series)"
16,CGGGTTAG,"10.5 upbm affinity estimate (log intensity, higher = more binding, comparable within an allelic series)"
17,CGGTTACC,"10.6 upbm affinity estimate (log intensity, higher = more binding, comparable within an allelic series)"
18,CGGCTGGC,"10.4 upbm affinity estimate (log intensity, higher = more binding, comparable within an allelic series)"
19,CTGCATCC,"10.6 upbm affinity estimate (log intensity, higher = more binding, comparable within an allelic series)"

# Target: NKX3-2 (Homo sapiens, UniProt P78367 192-278)
# Assay: PBM; 200 nM protein, PBS
# Settings: dsDNA, one strand shown
# Chain of NKX3-2 (Homo sapiens, UniProt P78367 192-278) (P78367 192-278): as the sequence (P78367 192-278 P234S) above, with S43P counted along it
row,Sequence,binding signal
1,AGAGGGCA,"11.8 upbm affinity estimate (log intensity, higher = more binding, comparable within an allelic series)"
2,GCCGGCGC,"10.3 upbm affinity estimate (log intensity, higher = more binding, comparable within an allelic series)"
3,CCGCTCAG,"10.6 upbm affinity estimate (log intensity, higher = more binding, comparable within an allelic series)"
4,ACTTACTG,"11.7 upbm affinity estimate (log intensity, higher = more binding, comparable within an allelic series)"
5,ACGGCGGG,"10.4 upbm affinity estimate (log intensity, higher = more binding, comparable within an allelic series)"
6,CAAAGTGG,"12.9 upbm affinity estimate (log intensity, higher = more binding, comparable within an allelic series)"
7,GGACCCGA,"10.6 upbm affinity estimate (log intensity, higher = more binding, comparable within an allelic series)"
8,GAAGTGCC,"12.9 upbm affinity estimate (log intensity, higher = more binding, comparable within an allelic series)"
9,CTGCCGCA,"10.6 upbm affinity estimate (log intensity, higher = more binding, comparable within an allelic series)"
10,ATCCGAGC,"10.6 upbm affinity estimate (log intensity, higher = more binding, comparable within an allelic series)"
11,GTCACTTA,"12.6 upbm affinity estimate (log intensity, higher = more binding, comparable within an allelic series)"
12,GGCGCGCA,"10.6 upbm affinity estimate (log intensity, higher = more binding, comparable within an allelic series)"
13,CCAGGTTA,"10.8 upbm affinity estimate (log intensity, higher = more binding, comparable within an allelic series)"
14,CGTTAACG,"10.5 upbm affinity estimate (log intensity, higher = more binding, comparable within an allelic series)"
15,AAGGAGTG,"12 upbm affinity estimate (log intensity, higher = more binding, comparable within an allelic series)"
16,AAGCCGCC,"10.7 upbm affinity estimate (log intensity, higher = more binding, comparable within an allelic series)"
17,CTCTTGCC,"11.5 upbm affinity estimate (log intensity, higher = more binding, comparable within an allelic series)"
18,CGCGGCCG,"10.2 upbm affinity estimate (log intensity, higher = more binding, comparable within an allelic series)"
19,AAACCGCG,"10.5 upbm affinity estimate (log intensity, higher = more binding, comparable within an allelic series)"
20,CAAGTGCG,"12.3 upbm affinity estimate (log intensity, higher = more binding, comparable within an allelic series)"

row,Sequence,binding signal
1,CGCCAGCC,"10.6 upbm affinity estimate (log intensity, higher = more binding, comparable within an allelic series)"
2,CTAAAGGC,"10.6 upbm affinity estimate (log intensity, higher = more binding, comparable within an allelic series)"
3,ACCAACGC,"10.7 upbm affinity estimate (log intensity, higher = more binding, comparable within an allelic series)"
4,GACGAACC,"10.5 upbm affinity estimate (log intensity, higher = more binding, comparable within an allelic series)"
5,CCGCGGCA,"10.5 upbm affinity estimate (log intensity, higher = more binding, comparable within an allelic series)"
6,CCACTTCG,"12.9 upbm affinity estimate (log intensity, higher = more binding, comparable within an allelic series)"
7,CACTTACG,"12.8 upbm affinity estimate (log intensity, higher = more binding, comparable within an allelic series)"
8,ACGGCAGC,"10.5 upbm affinity estimate (log intensity, higher = more binding, comparable within an allelic series)"
9,AATGCGGT,"10.8 upbm affinity estimate (log intensity, higher = more binding, comparable within an allelic series)"
10,CCTCTTAC,"12.2 upbm affinity estimate (log intensity, higher = more binding, comparable within an allelic series)"
11,GGCTCCCC,"10.6 upbm affinity estimate (log intensity, higher = more binding, comparable within an allelic series)"
12,ACCAGGCT,"10.6 upbm affinity estimate (log intensity, higher = more binding, comparable within an allelic series)"
13,CCGAGTAC,"11.6 upbm affinity estimate (log intensity, higher = more binding, comparable within an allelic series)"
14,CCCACTTC,"12.8 upbm affinity estimate (log intensity, higher = more binding, comparable within an allelic series)"
15,GCCACTCA,"12.7 upbm affinity estimate (log intensity, higher = more binding, comparable within an allelic series)"
16,CGGGTTAG,"10.5 upbm affinity estimate (log intensity, higher = more binding, comparable within an allelic series)"
17,CGGTTACC,"10.5 upbm affinity estimate (log intensity, higher = more binding, comparable within an allelic series)"
18,CGGCTGGC,"10.4 upbm affinity estimate (log intensity, higher = more binding, comparable within an allelic series)"
19,CTGCATCC,"10.7 upbm affinity estimate (log intensity, higher = more binding, comparable within an allelic series)"
